A number with no mark means an inactive call. Active and inactive are the calls of the source. No stated cut-off is given here; in the data, active means inhibition above about 28%; inactive means the rest.
Assay: StAR promoter reporter inhibitors, counter-screen for LRH-1 inverse agonist project, cell-based, luminescence, high throughput (AID 651611)
Settings: StAR promoter luciferase reporter counterscreen, at 3.6 µM, active compounds read high

Compound | inhibition
COc1ccc(NC(=S)NCCc2ccc(F)cc2)c(OC)c1 | 7.84%
CC(=O)c1ccc(NC(=O)CN2C(=O)NC3(CCc4ccccc43)C2=O)cc1 (centres undefined) | 12.2%
CN1CC(=O)N(CC(=O)Nc2ccc(N3CCOCC3)cc2)C1=O | 18.7%
O=C(c1ccccc1)N1CCN(c2ccc([N+](=O)[O-])c(N3CCOCC3)c2)CC1 | 9.16%
CC(O)(c1cccc(F)c1)c1nc(-c2ccc(S(C)(=O)=O)cc2)cs1 (centres undefined) | 2.43%
O=C(c1ccc(Cl)cc1)N1CCCCC(Cl)C1=O (centres undefined) | 20.5%
O=C(Nc1cccc(NC(=O)c2ccccc2Cl)c1)c1ccc([N+](=O)[O-])o1 | 33.1% (active)
O=C(Nc1ccc(Cl)cn1)c1ccc([N+](=O)[O-])o1 | -0.66%
CC(=O)Nc1cc(-c2ccc(S(C)(=O)=O)cc2)cn2c(-c3ccc(F)c(Cl)c3)cnc12 | 12.9%
COc1ccc(N2CCN(C(=O)CN3C(=O)NC4(CCCCCC4)C3=O)CC2)cc1 | 7.32%
COc1ccccc1NC(=O)CN1CCN(CC(=O)Nc2ccc3c(c2)OCCO3)CC1 | 6.64%
CCCN(CC(=O)Nc1ccc(C(N)=O)cc1)CC(=O)Nc1ccccc1C | 15.3%
O=C(NCc1cccc(C(F)(F)F)c1)c1cc(-c2ccccc2)nn1CC1CC(c2cccnc2)=NO1 (centres undefined) | 13%
O=C(COC(=O)c1ccc(S(=O)(=O)N2CCCC2)cc1)Nc1ccc(N2CCOCC2)cc1 | 18.1%
